# Rows were chosen to be rich in hits. Some 9.2% of all compounds tested hit in one or more screens of this group.
# UCHL1 inh – inhibitors of human UCHL1 deubiquitinase | 47,000 tested, 0.2% active | purified UCHL1, Ub-rhodamine cleavage fluorescence | AID 1645859, 2021 | inhibition, % at 20 µM | Ubiquitin carboxyl-terminal hydrolase isozyme L1 (Homo sapiens), P09936
# USP8 inh – inhibitors of human USP8 deubiquitinase. Ubiquitin carboxyl-terminal hydrolase 8 (Homo sapiens), P40818. purified USP8, Ub-rhodamine cleavage fluorescence, 30 min. inhibition, % at 20 µM. 47,000 tested, 4.2% active. AID 1645853, 2021
# OTUD3 block – inhibitors of human OTUD3 deubiquitinase. OTU domain-containing protein 3 (Homo sapiens), Q5T2D3. purified OTUD3, Ub-rhodamine fluorescence, 2 h. inhibition, % at 25 µM. 47,000 tested, 0.7% active
# Target sequence (Q5T2D3 whole entry, looked up, the tested form may be a part): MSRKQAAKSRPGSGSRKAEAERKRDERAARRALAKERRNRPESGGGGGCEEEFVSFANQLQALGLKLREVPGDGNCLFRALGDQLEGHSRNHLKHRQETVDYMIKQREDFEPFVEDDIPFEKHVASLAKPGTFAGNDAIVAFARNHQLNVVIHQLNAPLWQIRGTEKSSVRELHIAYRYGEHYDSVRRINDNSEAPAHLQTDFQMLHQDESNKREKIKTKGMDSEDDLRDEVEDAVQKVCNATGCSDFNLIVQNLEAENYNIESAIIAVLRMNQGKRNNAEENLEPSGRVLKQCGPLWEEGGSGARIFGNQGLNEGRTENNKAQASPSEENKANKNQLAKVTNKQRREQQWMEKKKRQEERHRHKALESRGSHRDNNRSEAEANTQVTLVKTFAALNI
# USP10 block – inhibitors of human USP10 deubiquitinase | Ubiquitin carboxyl-terminal hydrolase 10 (Homo sapiens), Q14694 | 47,000 tested, 1.1% active | inhibition, % at 20 µM | purified USP10, Ub-rhodamine fluorescence, 60 min | AID 1645856, 2021
# USP7 block – inhibitors of human USP7 deubiquitinase; AID 1645854, 2021; purified USP7, Ub-rhodamine cleavage fluorescence; inhibition, % at 20 µM; 47,000 tested, 0.3% active
# USP17 block – inhibitors of human USP17 deubiquitinase | Ubiquitin carboxyl-terminal hydrolase 17-like protein 5 (Homo sapiens), A8MUK1 | purified USP17, Ub-rhodamine cleavage fluorescence, 3 h | inhibition, % at 50 µM | 47,000 tested, 6.5% active | AID 1645855, 2021
# The depositor's hits bear a star; . = no result shown. No stated cut-off is given here; in the data, active means inhibition above about 30%; inactive means the rest.
SMILES,UCHL1 inh,USP8 inh,OTUD3 block,USP10 block,USP7 block,USP17 block
O=C(Nc1cccc2ccccc12)C1CCCN(S(=O)(=O)Cc2ccccc2)C1 (configuration not stated),3,32*,7,9,6,73*
Cn1c(=O)c2c(nc(CN3CCc4ccccc4C3)n2CC(=O)c2ccccc2)n(C)c1=O,-2,36*,-21,-5,-8,0
COC[C@H]1CCCN1C(=O)C[C@@H]1CCN2C[C@@H]1CCCOc1ccc(N3CCOCC3)cc1CNCC2=O,-3,-22,3,-3,1,-15
O=C(c1cc2occc2c(Nc2ccc(F)cc2)n1)N1CCN(c2ccccn2)CC1,2,1,6,0,4,34*
CCCCNc1ncnc2c1oc1nc3c(cc12)COC(C)(C)C3,4,8,4,2,5,7
Cc1cn2nnc(C(=O)Nc3ccc(OC(F)(F)F)cc3)c2c(=O)[nH]1,2,54*,15,24,10,51*
CCOc1ccc(Nc2cc(C(=O)NCCC3=CCCCC3)c3ccccc3n2)cc1,3,25,16,17,10,44*
O=C(O)CCC(=O)N1c2ccccc2CC1c1ccc(Cl)cc1 (configuration not stated),0,12,-5,5,-1,14
O=C(C[C@@H]1CCN2C[C@@H]1CCCOc1ccccc1CN(C(=O)c1ccccc1)CC2=O)N1CCOCC1,-2,7,5,0,4,-1
O=C(OC[C@H]1CCCN2CCCC[C@H]12)c1ccccc1,-2,-178,-5,0,1,-13
O=C(O)c1ccc(Cl)c(NC(=O)C2COc3ccccc3O2)c1 (configuration not stated),-5,-2,-3,-2,58*,-2
CCCc1ccc(C(=O)[C@@H]2[C@@H](C(=O)c3cccs3)N3c4ccc(C)cc4C(C)=C[C@@H]3[C@@]23C(=O)Nc2ccccc23)cc1,1,67*,-17,38*,33*,12
Cc1ccc(-n2cc(C(=O)N3CCN(c4ccccc4)CC3)nn2)cc1,0,40*,8,6,2,40*
CCN(C(=O)CSc1nnc(-c2cccc(S(=O)(=O)N3CCOCC3)c2)n1C(C)c1ccccc1)c1ccccc1 (configuration not stated),-1,-14,-4,-3,-4,-6
Cc1cc(NC(=O)/C=C/c2ccccc2)c2ccccc2n1,1,-3,-17,-7,-1,-23
COc1ccccc1OCC(=O)Nc1ccc2c(c1)CN(C(=O)c1ccco1)CC2,5,5,10,1,-26,33*
NCCn1nc(C2CCN(C(=O)Cc3ccc(F)cc3)C2)c2cccnc21 (configuration not stated),-2,-6,-4,-2,1,18
CCCN1C(=O)Cc2c(C)nc(-c3cccc(F)c3)nc21,0,75*,-67,-5,-22,-14
Cc1ccccc1NC(=O)C(NS(=O)(=O)c1ccc2c(c1)OCCO2)C(C)C (configuration not stated),2,-16,-10,-2,-6,40*
CC1CCCCN1S(=O)(=O)c1cc(-c2nnc(C3CC3)o2)co1 (configuration not stated),-1,15,20,-2,4,11
CNc1ccc(Oc2nc(F)c(Cl)c3c2N(CC2CCCO2)CCS3(=O)=O)cc1 (configuration not stated),5,25,1,0,-10,12
COc1ccc(C(=O)N2CCCC3(CCCN3S(C)(=O)=O)C2)cc1 (configuration not stated),-1,-68,-7,2,0,-34
C/C(=C\CO)CC/C=C(\C)CC/C=C(\C)CC/C=C(\C)CCCC(C)(O)CCCC(C)(O)CCCC(C)(O)CCCC(C)(O)CCC(O)C(C)(C)O (configuration not stated),1,6,2,0,6,-1
Cc1cccc(NC(=O)CCc2ccnc(N3CCOCC3)c2)c1C,-5,2,-5,1,-4,.
CSC1SCC2C(=O)N(C)C(C(C)C(C)C)C(=O)OCC(NC(=O)c3cnc4ccccc4n3)C(=O)NC(C)C(=O)N(C)C1C(=O)N(C)C(C(C)C(C)C)C(=O)OCC(NC(=O)c1cnc3ccccc3n1)C(=O)NC(C)C(=O)N2C (configuration not stated),7,14,2,38*,18,18
Cc1ccc(COc2cc(C(=O)NCCCc3ccccc3)c3ccccc3n2)cc1,2,-116,22,4,7,-8
O=C(NC1CC1)c1nc(-c2cn(-c3ccc(F)cc3)nn2)no1,-2,3,-6,1,0,2

# Bioassay records from PubChem.
